Where “and” joins values, the source holds several entries; their conditions need not be identical. Identical values can stand only once. A number with no mark means an inactive call. Calls of active or inactive are those of the source. Cut-off read from the data, not from the text of the source: active = inhibition above about 42%; inactive = the rest.

Chain of Nuclear receptor subfamily 5 group A member 2 (Homo sapiens) (O00482 whole entry, looked up): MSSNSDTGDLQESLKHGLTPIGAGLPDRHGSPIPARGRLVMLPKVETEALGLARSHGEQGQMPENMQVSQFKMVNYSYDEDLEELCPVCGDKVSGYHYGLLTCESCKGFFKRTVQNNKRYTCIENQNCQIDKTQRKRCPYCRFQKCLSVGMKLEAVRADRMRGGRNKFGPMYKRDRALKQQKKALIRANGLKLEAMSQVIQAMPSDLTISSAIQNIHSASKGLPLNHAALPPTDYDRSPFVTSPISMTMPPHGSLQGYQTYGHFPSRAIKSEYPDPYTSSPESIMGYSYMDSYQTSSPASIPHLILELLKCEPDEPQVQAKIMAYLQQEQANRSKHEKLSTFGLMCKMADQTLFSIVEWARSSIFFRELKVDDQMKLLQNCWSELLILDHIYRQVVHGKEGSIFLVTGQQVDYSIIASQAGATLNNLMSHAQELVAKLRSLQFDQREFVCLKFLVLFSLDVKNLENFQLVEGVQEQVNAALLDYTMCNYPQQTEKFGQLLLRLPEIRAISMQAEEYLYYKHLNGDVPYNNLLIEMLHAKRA

The assay addresses Nuclear receptor subfamily 5 group A member 2 (Homo sapiens) (UniProt O00482). Put plainly: NR5A2 activity suppression in reporter cells – cell-based, luminescence, confirmation (AID 651613).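 Note: HEK293T cells co-transfected with LRH-1 and StAR promoter luciferase reporter; 0% = vehicle wells and 100% = parental cells lacking receptor.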 To be noted: cell-based LRH-1 luciferase reporter, inverse agonism; at 3.6 µM; stronger effect = higher value.
`C=CS(=O)(=O)N(Cc1ccccc1Br)[C@H](CO)Cc1ccccc1`: the inhibition was 32.2%.

`CCCCCc1ccc(OCCCC[n+]2cccc(C)c2)c(CCCCC)c1`: the inhibition was 74.2% (active).

For the compound `Cc1cc(C)cc(NC(=O)c2ccc([N+](=O)[O-])o2)c1`, the inhibition was 76.3% (active).

With `CCN1/C(=C\c2ccc3cc(C)ccc3[n+]2CC)Sc2cc(C)c(C)cc21`, the inhibition is 82.5% (active).

Consider `CCOc1ccc(-c2c[n+]3c(n2-c2ccccc2)CCCCC3)cc1`, for which the inhibition was 94.5% (active).

For `COc1ccc(OC)c(NC(=O)c2nnn(Cc3ccccc3C)c2N)c1`, the inhibition was 44.5% (active).

For the compound `Brc1ccc(C2=Nn3c(nnc3-c3n[nH]c4c3CCC4)SC2)cc1`, the inhibition was 49% (active).

With `O=C(N/N=C\c1ccc([N+](=O)[O-])s1)c1cncc(Br)c1`, the inhibition is 79.7% (active).

Take `c1ccc(-c2csc3ncnc(NCC4COc5ccccc5O4)c23)cc1` (stereo not drawn): the inhibition is 57.8% (active).

With `COc1ccc(-c2n(Cc3ccccc3)c3ccccc3[n+]2Cc2ccccc2)cc1`, the inhibition is 109% (active).

For the compound `O=C(OC12CC3CC(CC(C3)C1)C2)c1ccc(NCc2cc(O)ccc2O)cc1`, the inhibition is 82.9% (active).

As for `COc1ccc(-c2cn(-c3ccccc3)c3[n+]2CCS3)cc1`, the inhibition is 61.1% (active).

For `O=C(Nc1sc2c(c1C(=O)O)CCCCC2)c1ccccc1`, the inhibition is 57% (active).

As to `Cn1nccc1C(=O)NC1CCCc2c1cnn2-c1ccc(C(C)(C)C)cc1` (stereo not drawn), the inhibition is 63.5% (active).

As to `C#CC(=O)N(c1ccc(OC)c(OC)c1)C(C(=O)NC1CCCC1)c1cccs1` (stereo not drawn), the inhibition is 57.3% (active).

On to `c1ccc(C[n+]2cccc3c4ccccc4ccc32)cc1`, for which the inhibition was 83.4% (active).

On to `CCN(CC)c1ccc(/C=N/NC(=O)c2cccc(S(=O)(=O)N3CCOCC3)c2)c(O)c1`, for which the inhibition was 96.4% (active).

As to `C[C@H]1CCC/C=C/[C@@H]2C[C@H](O)C[C@H]2[C@H](O)[C@H](S(=O)c2ccc(O)cc2)CC(=O)O1` (stereo partly drawn), the inhibition was 84.4% (active).

`Cc1cc(C)c[n+](C(C)C(=O)c2ccc(-c3ccccc3)cc2)c1` (stereo not drawn): the inhibition was 81.4% (active).

For the compound `c1ccc(CCNc2nc(-c3ccccn3)nc3ccccc23)cc1`, the inhibition was 91.9% (active).

In the case of `Clc1cccc(CNc2ccn3nc(-c4ccc(OCc5ccccc5)cc4)cc3n2)c1`, the inhibition was 40.9%.

As to `CCOC(=O)c1c2c(n(-c3ccc(OC)cc3)c1C)C(=O)C(=O)c1ccccc1-2`, the inhibition is 66.5% (active).

Regarding `Cc1ccc2c(c1C)-c1c(ccc(C)c1C)C(=O)C2=O`, the inhibition is 72% (active).

In the case of `COc1ccc(-c2c[n+](CC(=O)OC3CC(C)CCC3C(C)C)c3n2CCC3)cc1` (stereo not drawn), the inhibition was 95.2% (active).

`CCOC(=O)c1sc(N(Cc2ccccc2)C(=O)COC(=O)c2ccc(O)cc2)nc1C`: the inhibition was 55.2% (active).

Turning to `CCC(C)Nc1nc(-c2ccccn2)nc2ccccc12` (stereo not drawn), the inhibition was 67.2% (active).

In the case of `Cc1sc(NC(=O)c2ccco2)c(C(c2cccnc2)N2CCN(c3ccc(F)cc3)CC2)c1C` (stereo not drawn), the inhibition was 61.9% (active).

As for `Cc1ccnc(NC(=O)CCCOc2cc(=O)n(C)c3ccccc23)c1`, the inhibition was 91.4% (active) and 81.7% (active).

Take `CCOc1cc(/C=C2\CCC/C(=C\c3cc(Cl)c(O)c(OCC)c3)C2=O)cc(Cl)c1O`: the inhibition was 47.7% (active).

Regarding `CCCOc1ccc(Br)cc1CSC(=N)N`, the inhibition was 102% (active).

For `CC(C)(C)c1ccc(C2CC2C(=O)N/N=C\c2ccc[nH]2)cc1` (stereo not drawn), the inhibition was 105% (active).

For `CCC1C/C(=C\c2cccnc2)C(=O)/C(=C/c2cccnc2)C1` (stereo not drawn), the inhibition is 103% (active).

As for `CC(C)(C)Nc1nc(-c2ccccn2)nc2ccccc12`, the inhibition is 85.6% (active).

For the origin of these results see PubChem BioAssay.
